Assay results reported in PubChem BioAssay.
Active and inactive are the calls of the source.

Legend:
[1] = molecular target: Albumin (Bos taurus) (UniProt P02769); test: bovine serum albumin binders on microarray, profiling panel, artefact control for SMM control protein annotation, biochemical, small-molecule microarray, Alexa647 label, 635/667 nm fluorescence (AID 1118); conditions: BSA-A647 binding, fluorescence 635 nm, higher = more signal;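 also: score merges 667 nm emission intensity and signal-to-noise per printed compound spot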
Albumin (Bos taurus), sequence (P02769 whole entry, looked up): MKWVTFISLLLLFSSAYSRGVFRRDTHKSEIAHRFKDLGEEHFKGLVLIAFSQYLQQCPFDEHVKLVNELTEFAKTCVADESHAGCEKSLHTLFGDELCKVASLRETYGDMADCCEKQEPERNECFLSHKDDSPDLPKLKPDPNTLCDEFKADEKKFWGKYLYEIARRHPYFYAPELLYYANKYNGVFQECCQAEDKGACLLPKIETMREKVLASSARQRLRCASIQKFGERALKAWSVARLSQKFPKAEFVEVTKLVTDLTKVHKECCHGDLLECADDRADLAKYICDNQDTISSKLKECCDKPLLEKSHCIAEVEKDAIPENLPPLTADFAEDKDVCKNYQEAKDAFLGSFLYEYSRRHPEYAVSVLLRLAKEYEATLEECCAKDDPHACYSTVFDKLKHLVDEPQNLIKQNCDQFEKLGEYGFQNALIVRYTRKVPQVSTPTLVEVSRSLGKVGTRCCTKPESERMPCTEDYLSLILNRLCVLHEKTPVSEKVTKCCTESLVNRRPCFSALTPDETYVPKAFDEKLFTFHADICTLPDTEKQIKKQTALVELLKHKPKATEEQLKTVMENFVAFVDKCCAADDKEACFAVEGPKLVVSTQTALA

[2] = small-molecule microarray binders of probe aXIP, primary screen, biochemical, NeuroSMM set, 635/667 nm fluorescence (AID 1119); conditions: higher = more signal, called active from +8 up or from −8 down;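 also: probe is the protein aXip251-270 applied at 1 µg/mL to compound-printed slides; binding of probe to printed compounds measured as 667 nm fluorescence plus signal to noise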
[3] = small-molecule binders of probe aNOTCH3, primary screen, biochemical, small-molecule microarray, 635/667 nm fluorescence (AID 1120); conditions: higher = more signal;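 also: probe is a biotin-tagged antibody raised against NOTCH3 rather than NOTCH3 protein; score merges spot fluorescence near 667 nm with spot signal to noise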
[4] = small-molecule binders of probe aNOTCH2, primary screen, biochemical, small-molecule microarray, 635/667 nm fluorescence (AID 1121); conditions: higher = more signal;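 also: score merges feature fluorescence read at 667 nm with its signal to noise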
[5] = molecular target: Carbonic anhydrase 2 (Homo sapiens) (UniProt P00918); test: CAII small-molecule binders, profiling panel, biochemical, small-molecule microarray, Alexa647-labelled CAII (AID 1122); conditions: CAII-A647 binding fluorescence, higher = more signal
[6] = COS7 lysate on small-molecule microarray, probe aHis, 635 nm (AID 1123); conditions: COS7 cell lysate, fluorescence, higher = more signal;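 also: z-score combines 667nm fluorescence intensity with signal-to-noise per printed compound spot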
[7] = compound binding in COS7 lysate, probe aLAP1, primary screen, cell lysate, small-molecule microarray (AID 1124); conditions: probe aLAP1, fluorescence, higher = more signal;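 also: lysate comes from COS7 cells expressing LAP1 and is applied at 0.3 µg/mL; score merges spot fluorescence near 667 nm with signal-to-noise over triplicate slides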
[8] = test system: Sam68 (KHDRBS1); test: Sam68 small-molecule binders, primary screen, biochemical, small-molecule microarray, 635 nm fluorescence (AID 1125); conditions: small-molecule microarray binding, higher = more signal;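 also: score merges 667 nm channel intensity with signal to noise over triplicate slides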
[9] = test system: Chordin-like protein 2 (CHRDL2); test: CHRDL2 small-molecule binders, primary screen, biochemical, small-molecule microarray, 635 nm fluorescence (AID 1126); conditions: small-molecule microarray binding, fluorescence 635 nm; higher = more signal;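 also: printed compound slides probed with Chrdl2 protein at 4 µg/mL for 1 h at 4 C; score merges 667 nm emission intensity with signal to noise over three replicate slides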
[10] = molecular target: Concanavalin-A (Canavalia ensiformis) (UniProt P02866); test: ConA small-molecule binders, primary screen, artefact control for SMM control protein annotation, biochemical, small-molecule microarray, Alexa647 label, 635 nm (AID 1127); conditions: ConA-A647 binding fluorescence, higher = more signal;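 also: z combines 667 nm emission intensity with signal-to-noise across three replicate slides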
Concanavalin-A (Canavalia ensiformis), sequence (P02866 whole entry, looked up): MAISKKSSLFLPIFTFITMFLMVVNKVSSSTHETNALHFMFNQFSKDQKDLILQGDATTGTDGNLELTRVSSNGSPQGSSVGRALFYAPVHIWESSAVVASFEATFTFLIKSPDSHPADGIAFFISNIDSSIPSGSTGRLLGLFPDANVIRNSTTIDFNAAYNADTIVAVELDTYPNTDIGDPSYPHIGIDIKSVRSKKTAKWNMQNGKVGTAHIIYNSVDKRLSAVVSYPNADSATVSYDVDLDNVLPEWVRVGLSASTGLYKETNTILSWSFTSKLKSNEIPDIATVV

[11] = anti-His antibody binders, primary screen, artefact control for SMM control protein annotation, biochemical, small-molecule microarray, 635 nm fluorescence (AID 1128); conditions: anti-His Alexa647 antibody binding, higher = more signal;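 also: score merges feature fluorescence with signal-to-noise for each printed compound spot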
[12] = test system: Human papillomavirus type 1a E7 protein (residues 1-88); test: HPV1a E7 small-molecule binders, primary screen, biochemical, small-molecule microarray, residues 1-88, 635 nm (AID 1129); conditions: small-molecule microarray binding, fluorescence 635 nm; higher = more signal
[13] = molecular target: Focal adhesion kinase 1 (Homo sapiens) (UniProt Q05397); test: small-molecule microarray binders of FAK, primary screen, biochemical, 635/667 nm fluorescence, BSA, DTT (AID 1130); conditions: PTK2 binding, 635 nm fluorescence, higher = more signal;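 also: composite of spot emission at 667 nm and signal to noise over triplicate slides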
Focal adhesion kinase 1 (Homo sapiens), sequence (Q05397 whole entry, looked up): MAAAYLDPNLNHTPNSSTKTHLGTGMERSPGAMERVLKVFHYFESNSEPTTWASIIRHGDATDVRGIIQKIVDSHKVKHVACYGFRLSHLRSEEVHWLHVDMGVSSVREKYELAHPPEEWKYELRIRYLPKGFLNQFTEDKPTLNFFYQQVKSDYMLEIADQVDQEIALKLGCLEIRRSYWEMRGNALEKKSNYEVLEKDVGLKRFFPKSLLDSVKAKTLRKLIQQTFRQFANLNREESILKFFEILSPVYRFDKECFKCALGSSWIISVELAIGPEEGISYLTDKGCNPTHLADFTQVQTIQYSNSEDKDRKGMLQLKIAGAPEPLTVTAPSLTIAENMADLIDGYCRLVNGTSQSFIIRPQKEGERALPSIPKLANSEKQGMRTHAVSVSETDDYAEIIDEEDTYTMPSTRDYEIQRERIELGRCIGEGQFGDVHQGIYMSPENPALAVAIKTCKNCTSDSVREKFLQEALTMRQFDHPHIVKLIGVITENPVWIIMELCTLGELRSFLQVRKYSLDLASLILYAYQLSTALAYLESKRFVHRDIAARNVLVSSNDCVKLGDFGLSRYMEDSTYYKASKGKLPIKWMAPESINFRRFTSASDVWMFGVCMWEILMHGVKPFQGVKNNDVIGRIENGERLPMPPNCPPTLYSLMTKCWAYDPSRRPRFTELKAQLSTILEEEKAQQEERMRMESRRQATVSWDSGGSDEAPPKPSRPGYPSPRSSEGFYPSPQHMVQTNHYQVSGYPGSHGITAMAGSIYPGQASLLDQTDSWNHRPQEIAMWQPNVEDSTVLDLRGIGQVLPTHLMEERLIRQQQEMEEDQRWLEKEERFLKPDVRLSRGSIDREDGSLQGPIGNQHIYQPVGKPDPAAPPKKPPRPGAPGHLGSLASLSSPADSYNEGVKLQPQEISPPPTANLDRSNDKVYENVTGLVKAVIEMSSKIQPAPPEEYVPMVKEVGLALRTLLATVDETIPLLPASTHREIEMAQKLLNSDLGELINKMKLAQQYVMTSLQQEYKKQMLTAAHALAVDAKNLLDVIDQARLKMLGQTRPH

[14] = test system: Fibrinogen (Alexa647-labelled); test: fibrinogen binders on compound microarrays, profiling panel, artefact control for SMM control-protein annotation, biochemical, small-molecule microarray, 635/667 nm fluorescence (AID 1131); conditions: fibrinogen-A647 binding fluorescence, higher = more signal;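 also: z-score merges 667 nm fluorescence with per-spot signal-to-noise over triplicate slides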
[15] = molecular target: Follistatin (Homo sapiens) (UniProt P19883); test: follistatin binders on small-molecule microarrays, primary screen, biochemical, small-molecule microarray, 635/667 nm fluorescence (AID 1132); conditions: FST binding, 635 nm fluorescence, higher = more signal
Follistatin (Homo sapiens), sequence (P19883 whole entry, looked up): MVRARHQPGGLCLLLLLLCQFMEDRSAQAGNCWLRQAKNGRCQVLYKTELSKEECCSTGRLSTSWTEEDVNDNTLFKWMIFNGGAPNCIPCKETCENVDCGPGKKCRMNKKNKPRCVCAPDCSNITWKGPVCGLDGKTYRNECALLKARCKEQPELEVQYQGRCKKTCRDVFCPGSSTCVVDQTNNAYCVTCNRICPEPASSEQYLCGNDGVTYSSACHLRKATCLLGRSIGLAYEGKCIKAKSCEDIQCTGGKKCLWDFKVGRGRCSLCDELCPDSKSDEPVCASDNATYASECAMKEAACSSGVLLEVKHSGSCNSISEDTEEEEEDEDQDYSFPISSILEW

[16] = molecular target: Fibroblast growth factor 2 (Homo sapiens) (UniProt P09038); test: FGF2 binders on small-molecule microarrays, primary screen, biochemical, small-molecule microarray, 635/667 nm fluorescence (AID 1133); conditions: small-molecule microarray binding, FGF2, fluorescence 635/667; higher = more signal
Fibroblast growth factor 2 (Homo sapiens), sequence (P09038 whole entry, looked up): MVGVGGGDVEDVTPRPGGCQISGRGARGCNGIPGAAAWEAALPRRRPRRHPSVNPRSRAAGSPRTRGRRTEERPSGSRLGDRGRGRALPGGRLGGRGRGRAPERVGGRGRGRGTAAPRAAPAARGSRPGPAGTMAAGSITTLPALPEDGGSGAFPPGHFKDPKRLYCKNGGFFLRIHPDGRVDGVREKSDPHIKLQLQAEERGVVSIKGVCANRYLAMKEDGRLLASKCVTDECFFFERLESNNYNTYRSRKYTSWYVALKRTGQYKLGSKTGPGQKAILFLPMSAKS

[17] = mitochondrial membrane potential change in A549 cells, profiling panel, cell-based, JC-1 fluorescence, basal, 24 h, 100 nL (AID 1138); conditions: higher = more signal;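 also: A549 lung adenocarcinoma cells under basal conditions with no added stimulus; test concentration not given here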
[18] = test system: Lefty1; test: Lefty1 binders on small-molecule microarrays, primary screen, biochemical, small-molecule microarray, 635/667 nm fluorescence (AID 1139); conditions: small-molecule microarray binding, fluorescence 635/667; higher = more signal
[19] = test system: wheat germ agglutinin (Triticum aestivum), Alexa647-labelled; test: wheat germ agglutinin binders on compound microarrays, profiling panel, artefact control for SMM control-protein annotation, biochemical, small-molecule microarray, 635/667 nm fluorescence (AID 1140); conditions: WGA-A647 binding, 635 nm fluorescence, higher = more signal;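 also: score merges 667 nm feature emission with signal to noise over triplicate slides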
[20] = molecular target: Luciferin 4-monooxygenase (Photinus pyralis) (UniProt P08659); test: firefly luciferase enzyme inhibitors, primary screen, biochemical, luminescence, purified enzyme, 2006 set (AID 1141); conditions: SteadyGlo luminescence, 30 min, higher = more signal, called active from +8 up or from −8 down;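 also: cell-free assay with purified firefly luciferase at 100 ng per well in PBS; test concentration not given here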
Luciferin 4-monooxygenase (Photinus pyralis), sequence (P08659 whole entry, looked up): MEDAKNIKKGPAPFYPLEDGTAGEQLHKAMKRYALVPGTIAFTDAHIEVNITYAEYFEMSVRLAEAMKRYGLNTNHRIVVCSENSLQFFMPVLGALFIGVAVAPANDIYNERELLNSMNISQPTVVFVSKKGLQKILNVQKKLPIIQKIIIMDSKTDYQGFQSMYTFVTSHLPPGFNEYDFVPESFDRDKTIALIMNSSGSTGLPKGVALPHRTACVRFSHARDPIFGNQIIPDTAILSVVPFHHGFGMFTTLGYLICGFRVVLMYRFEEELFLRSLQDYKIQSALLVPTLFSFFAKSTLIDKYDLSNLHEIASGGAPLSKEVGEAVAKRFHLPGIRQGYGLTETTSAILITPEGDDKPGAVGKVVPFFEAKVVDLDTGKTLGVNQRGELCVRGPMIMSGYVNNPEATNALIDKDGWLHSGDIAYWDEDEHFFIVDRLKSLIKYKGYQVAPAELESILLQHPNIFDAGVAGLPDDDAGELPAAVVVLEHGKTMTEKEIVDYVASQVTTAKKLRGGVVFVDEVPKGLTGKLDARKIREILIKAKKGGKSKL

Row | Structure (SMILES) | composite z-score [1] | composite Z-score [2] | composite z-score [3] | composite z-score [4] | composite z-score [5] | composite z-score [6] | composite z-score [7] | composite z-score [8] | composite z-score [9] | composite z-score [10] | composite z-score [11] | composite z-score [12] | composite z-score [13] | composite z-score [14] | composite z-score [15] | composite z-score [16] | z-score [17] | composite z-score [18] | composite z-score [19] | z-score [20]
1 | O=C1NC(=O)C2C1C=CC(C(O)CCc1ccccc1)N2Nc1ccccn1 (stereo not given) | 0.558 | 1.62 (inactive) | -0.145 | -0.0116 | 0.894 | 1.02 | 1.59 | 0.438 | 0.0374 | 0.891 | -0.0572 | 0.495 | 0.318 | 0.415 | 0.269 | -0.157 | 0.681 | -0.139 | 0.589 | -1.13 (inactive)
2 | CC(C)c1ccc(NN2C(C(O)c3ccccn3)C=CC3C(=O)N(c4ccccc4)C(=O)C32)cc1 (stereo not given) | 0.835 | -0.232 (inactive) | 0.447 | 0.142 | 0.808 | 2.92 | 0.881 | 1.32 | -0.159 | 1.1 | 0.75 | 1.28 | 0.405 | 0.947 | 1.28 | 1.48 | 1.14 | 1.18 | 0.976 | -1.5 (inactive)
3 | COc1ccccc1CN1C(=O)c2ccccc2[C@@]2(Cc3ccccc3N(C3CC3)C2=O)[C@@H]1c1ccc(CO)cc1 | 0.0999 | 0.794 (inactive) | -0.15 | -0.112 | 0.669 | 0.165 | -0.978 | -0.557 | -0.39 | 0.107 | 0.131 | -1.12 | -0.175 | -0.248 | 0.253 | -1.17 | 0.111 | -0.154 | -0.0487 | -0.379 (inactive)
4 | O=C1CSC(c2cccc([N+](=O)[O-])c2)N1c1ccccc1 (stereo not given) | 0.0623 | 0.0045 (inactive) | -0.0647 | -0.172 | 0.153 | 0.523 | 0.537 | 0.557 | 0.286 | 0.612 | 0.317 | 0.494 | -0.0119 | 0.667 | 0.244 | 0.481 | 0.774 | 0.257 | -0.0002 | 0.174 (inactive)
5 | COC(=O)[C@]1(Cc2ccccc2CN=[N+]=[N-])N=C(c2ccc(OCCCO)cc2)O[C@@H]1c1ccccc1CN=[N+]=[N-] | -0.204 | -0.206 (inactive) | -0.0984 | -0.0079 | 0.651 | 1.75 | 0.838 | 0.877 | 0.31 | 0.951 | 1.12 | 1.15 | 0.392 | 0.518 | 1.17 | 0.838 | 1.02 | -0.222 | 0.609 | -1.41 (inactive)
6 | [N-]=[N+]=NCc1ccccc1[C@H]1OC(c2ccc(OCCCO)cc2)=N[C@@]1(Cc1ccccc1)C(N)=O | 0.883 | -0.379 (inactive) | 0.391 | 0.0029 | 0.589 | 2.29 | 0.112 | 1.29 | -0.797 | 1.19 | 1.85 | 1.24 | 0.5 | 1.04 | 0.405 | -0.135 | 2.44 | -0.572 | 1.37 | -1.89 (inactive)
7 | CCOc1cc(C(O)C2C=CC3C(=O)NC(=O)C3N2Nc2ccccn2)ccc1O (stereo not given) | 0.409 | 0.057 (inactive) | -0.0663 | 0.0065 | 0.121 | -0.086 | 0.241 | -0.352 | 0.143 | 0.0306 | 0.227 | 0.255 | -0.0976 | -0.32 | 0.262 | 0.835 | 0.208 | -0.0684 | -0.298 | 0.25 (inactive)
8 | CO[C@H]1O[C@H](CO)[C@@H](OC(=O)Nc2ccc(C(F)(F)F)cc2)[C@H](OC(=O)Nc2ccccc2)[C@H]1OC(=O)Nc1ccccc1 | 0.868 | -0.465 (inactive) | 0.248 | 0.0083 | 0.565 | 2.68 | 0.494 | 1.3 | -0.42 | 1.21 | 2.65 | 1.25 | 1.15 | 0.737 | 1.29 | 0.805 | -1.89 | 0.88 | 1.33 | -0.579 (inactive)
9 | CCC[C@@H]1C[C@@]1(CCC)[C@@H](NC(=O)c1cccs1)c1ccc(Cl)cc1 | 0.259 | -0.222 (inactive) | -0.102 | -0.0617 | 0.247 | 0.855 | -0.199 | -0.0604 | -0.693 | -0.596 | -0.449 | -0.375 | -0.352 | 0.7 | -1.42 | -0.639 | -0.101 | -1.69 | 0.152 | -2.2 (inactive)
10 | COc1cccc(C)c1NC(=O)O[C@H]1[C@H](OC(=O)Nc2ccccc2)[C@H](OC(=O)Nc2ccccc2)[C@@H](OC)O[C@@H]1CO | 0.958 | -0.922 (inactive) | -0.0647 | 0.0564 | 0.54 | 2.48 | 0.25 | 1.34 | -1.05 | 1.17 | 1.44 | 1.26 | 1.01 | 0.442 | 0.615 | -0.21 | 0.138 | -0.337 | 0.861 | -0.852 (inactive)
11 | O=C1O[C@@H](c2ccccc2)[C@@H](c2ccccc2)N2[C@@H](c3ccc(O)cc3)[C@]3(C(=O)Nc4ccc(C#CC5(O)CCCCCC5)cc43)[C@@H](C(=O)N3CCN(c4ncccn4)CC3)[C@H]12 | 0.77 | 0.95 (inactive) | -0.0558 | -0.123 | 0.604 | 1.87 | 0.333 | 1.31 | -0.106 | 1.13 | 1.69 | 1.22 | 0.56 | 0.925 | 0.642 | 0.385 | -0.243 | 0.441 | 0.601 | 1.04 (inactive)
